PubChem BioAssay (NCI)
About 79,000 compounds went through this panel and 15% of them were active in at least one assay; those are over-represented in the sample as a whole. Unmarked numbers belong to inactive results. Calls of active or inactive are those of the source. Cut-off read from the data, not from the text of the source: active = growth inhibition above about 70%; inactive = the rest.

Experiments:
[1] = NCI Yeast Anticancer Drug Screen. Data for the rad50 strain (AID 155);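 note: 0% = growth of vehicle-only cultures of the same strain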; settings: S. cerevisiae rad50 strain growth inhibition, hits give high values
Method in brief: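 DNA repair mutant yeast, compound exposure, growth read-out; inhibition is taken relative to vehicle.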

[2] = NCI Yeast Anticancer Drug Screen. Data for the mec2-1 strain (AID 157); settings: S. cerevisiae mec2-1 strain, hits give high values
Method in brief: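 Strain: mec2-1 (DNA repair/cell cycle alteration). Compound exposure, then growth measured; inhibition expressed relative to vehicle.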

[3] = NCI Yeast Anticancer Drug Screen. Data for the sgs1 mgt1 strain (AID 161);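 note: 0% = growth of cultures given vehicle only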; settings: S. cerevisiae sgs1 mgt1 strain, hits give high values
Method in brief: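 Genetically altered yeast, compound exposure, growth inhibition relative to vehicle.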

[4] = NCI Yeast Anticancer Drug Screen. Data for the cln2 rad14 strain (AID 165);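 note: 0% = growth equal to vehicle treated cultures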; settings: S. cerevisiae cln2 rad14 strain, hits give high values
Method in brief: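 Compounds are applied to the cln2 rad14 yeast strain, and growth is then compared with that of vehicle-treated cultures to give inhibition.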

[5] = NCI Yeast Anticancer Drug Screen. Data for the bub3 strain (AID 167); settings: S. cerevisiae bub3 mutant strain, hits give high values
Method in brief: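 In this screen, a yeast mutant lacking normal mitotic checkpoint function is challenged with compound. Relative growth versus vehicle gives the inhibition value.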

[6] = NCI Yeast Anticancer Drug Screen. Data for the mlh1 rad18 strain (AID 175); settings: S. cerevisiae mlh1 rad18 strain growth inhibition, hits give high values
Method in brief: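 Read-out is yeast growth inhibition, calculated against vehicle-only controls. The compound was applied to a strain engineered with DNA damage repair alterations.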

[7] = at 5.0 µM (retest, dose inferred, filed as 0.5)
[8] = at 50.0 µM (retest, dose inferred, filed as 5.0)

Row | Compound | growth inhibition [1, 7] | growth inhibition [1, 8] | growth inhibition ([1]; at 50.0 µM) | growth inhibition [2, 7] | growth inhibition [2, 8] | growth inhibition ([2]; at 50.0 µM) | growth inhibition [3, 7] | growth inhibition [3, 8] | growth inhibition ([3]; at 50.0 µM) | growth inhibition [4, 7] | growth inhibition [4, 8] | growth inhibition ([4]; at 50.0 µM) | growth inhibition [5, 7] | growth inhibition [5, 8] | growth inhibition ([5]; at 50.0 µM) | growth inhibition [6, 7] | growth inhibition [6, 8] | growth inhibition ([6]; at 50.0 µM)
1 | OC(c1cc(-c2ccccc2)nc2cc(Cl)ccc12)C1CCCCN1 (stereo not given) | -2% | -3% | 8.7% | -3% | 3% | 26.1% | -1% | -2% | 37% | -5% | -4% | 15% | -2% | -5% | 75% (active) | -2% | -3% | 53.6%
2 | CCOc1ccc2c(c1)[n+]([O-])c(S(=O)(=O)c1ccc(C)cc1)c(N)[n+]2[O-] | -5% | 63% | 91.2% (active) | 18% | 77% (active) | 48.3% | 30% | 88% (active) | 90.8% (active) | 13% | 55% | 90.3% (active) | 37% | 97% (active) | 93.3% (active) | 20% | 85% (active) | 94.2% (active)
3 | COc1ccc(C2C3=C(CC(C)(C)CC3=O)Oc3cc4c(cc32)OCO4)c(OC)c1 (stereo not given) | 9% | 48% | 52.4% | 16% | 27% | 65.5% | 11% | -17% | 64.2% | 5% | 20% | 20.2% | 2% | 52% | 45.8% | 5% | 14% | 73% (active)
4 | O[C@H](CNCCS)[C@@H](O)CNCCS | -1% | 14% | 78% (active) | 2% | 28% | 54% | -6% | 27% | 80.1% (active) | 17% | 7% | 28.5% | -4% | 17% | 40% | -5% | 3% | 79.3% (active)
5 | CC/C(C)=N/OC(=O)Nc1ccccc1 | 5% | 0% | 39.1% | -22% | 5% | 17.2% | 2% | 20% | 64.7% | 5% | 8% | 11.2% | -74% | 2% | 0.05% | 1% | 14% | 34%
6 | CC12C(=O)N(CC(=O)O)C(=O)C1(C)C1c3ccccc3C2c2ccc3ccccc3c21 (stereo not given) | 7% | 97% (active) | 98.7% (active) | 1% | 98% (active) | 95.9% (active) | 2% | 98% (active) | 99% (active) | -8% | 99% (active) | 99% (active) | 1% | 96% (active) | 95.6% (active) | 0% | 98% (active) | 95.8% (active)
7 | O=[N+]([O-])c1ccc(C(Br)(Br)c2ccc([N+](=O)[O-])cc2)cc1 | 99% (active) | 99% (active) | 99.7% (active) | 97% (active) | 100% (active) | 99.7% (active) | 100% (active) | 100% (active) | 99.8% (active) | 95% (active) | 99% (active) | 99.3% (active) | 80% (active) | 99% (active) | 99.5% (active) | 93% (active) | 99% (active) | 99.5% (active)
8 | CC(=O)/C(=C\c1ccc(Cl)cc1Cl)C(=O)CCN(C)C | 4% | 99% (active) | 97.5% (active) | -3% | 99% (active) | 99.3% (active) | 11% | 99% (active) | 97.3% (active) | 4% | 98% (active) | 76% (active) | -1% | 98% (active) | 98% (active) | 1% | 98% (active) | 98.8% (active)
9 | CC(C)c1ccc(/C=C(\NC(=O)c2ccccc2)c2nc3ccccc3[nH]2)cc1 | -2% | 60% | 71.2% (active) | -27% | 53% | 86.1% (active) | -2% | 67% | 56.5% | -7% | 49% | 80.4% (active) | 6% | 71% (active) | 88% (active) | -3% | 62% | 93.3% (active)
10 | O=c1[nH]c2ccc([N+](=O)[O-])c(Cl)c2c2ccccc12 | 74% (active) | 97% (active) | 9.1% | 21% | 98% (active) | 12.3% | 38% | 98% (active) | 9% | 9% | 95% (active) | -46.8% | 19% | 97% (active) | 1.05% | 70% (active) | 96% (active) | 39.9%
